# Values quoted from earlier work, collected in PubChem BioAssay AID977611.
# In all, about 3,900 compounds went through this assay and about 3,900 (100%) were called active. The limit is not given here; nearly all actives have Kd up to about 4200 µM. The set was probably picked from earlier hits. The list shows a part of the results. Numbered stars: 1 amine (or outer) side, 2 acyl side, 3 side chain; on linkers, the order of the positions; unused ones are H or OH. Where a SMILES comes first, the peptide text is derived from it. Non-standard residues stand in square brackets, D forms with d. Square brackets hold non-standard residues; d marks the D form. Residues, ends and D or L forms follow the SMILES beside them. Peptide text beside a SMILES is read from it. X1 = O=C([C@H](Cc1ccc(O[P+](O)(O)O)cc1)N[*:1])[*:2]; Orn(CH(NH2)2) = NC(N)NCCC[C@H](N)C(=O)O
# Experiment: PubChem AID 977611
# Details: PDB protein-ligand complexes, literature Kd
molecule,measurement,setting,value
CCOc1cc(C(=O)O)nc2c(NC(=O)c3cc(O)c4cccc(NC(=O)c5cc(O)c6cccc(NC(=O)c7cc(OCC(C)C)c8cccc(NC(=O)NCCCCOc9cccc(CNC(=O)c%10ccc(S(N)(=O)=O)cc%10)c9)c8n7)c6n5)c4n3)cccc12,Kd,"protein: Human Carbonic Anhydrase II, PDB entry 4lp6",5.36 nM (active)
OS(O)(O)OC1C(OS(O)(O)O)C(OS(O)(O)O)C(OS(O)(O)O)C(OS(O)(O)O)C1OS(O)(O)O (stereo not given),Kd,"protein: HISTIDINE ACID PHOSPHATASE, PDB entry 4aro",160 nM (active)
Cc1cc(OCCCS(C)(=O)=O)cc(C)c1-c1cccc(COc2ccc3c(c2)OC[C@H]3CC(=O)O)c1,Kd,"protein: Free fatty acid receptor 1,Lysozyme hGPR40(L42A,F88A,G103A,Y202F mutant), PDB entry 4phu",12 nM (active)
CN(C)CCCn1cc(C2C(=O)NC(=O)C2c2c[nH]c3ccccc23)c2ccccc21 (stereo not given),Kd,"protein: human PIM1 kinase domain, PDB entry 1xws",10 nM (active)
C[C@H]1O[C@@H](c2cccc(O)c2O)N[C@@H]1C(=O)NCCCN(CCCNC(=O)c1cccc(O)c1O)C(=O)[C@H]1N[C@H](c2cccc(O)c2O)O[C@@H]1C,Kd,"protein: Ferric vibriobactin ABC transporter, periplasmic ferric vibriobactin-binding protein, PDB entry 3r5t",2.65 nM (active)
CN(C)C1=CCN(Cc2ccc(CCCCc3ccc(Cn4cnc5c(N)ncnc54)cc3)cc2)C=C1,Kd,"protein: CHOLINE KINASE ALPHA, PDB entry 3zm9",38 nM (active)
CC[C@H](C)[C@H](NC(=O)[C@@H](NC(=O)[C@H](CC(C)C)NC(=O)[C@@H](N)CO)[C@@H](C)O)C(=O)N[C@@H](Cc1ccc(O[P+](O)(O)O)cc1)C(=O)N[C@@H](C)C(=O)N[C@@H](CCC(N)=O)C(=O)N[C@H](C(=O)N[C@@H](CCC(N)=O)C(=O)N[C@@H](CCCCN)C(=O)O)C(C)C (H-SLTI[X1]AQVQK-OH),Kd,"protein: EWS/FLI1 activated transcript 2(ETA-2), PDB entry 1i3z",131 nM (active)
same,Kd,"protein: SAP, PDB entry 1d4w",120 nM (active)
CC[C@H](C)[C@H](NC(=O)[C@H](CO)NC(=O)[C@H](CO)NC(=O)[C@H](CCC(N)=O)NC(=O)[C@@H](NC(=O)[C@H](CCC(N)=O)NC(=O)[C@H](CCCNC(N)N)NC(=O)[C@H](Cc1ccccc1)NC(=O)[C@@H](NC(=O)[C@@H](N)CCCNC(N)N)[C@@H](C)O)C(C)C)C(=O)N[C@@H](CO)C(=O)N[C@@H](CC(=O)O)C(=O)N[C@@H](Cc1ccccc1)C(=O)N[C@@H](Cc1ccc(O)cc1)C(=O)N[C@@H](CC(=O)O)C(=O)O (H-[Orn(CH(NH2)2)]TF[Orn(CH(NH2)2)]QVQSSISDFYD-OH),Kd,"protein: Lipoprotein outS, PDB entry 4k0u",55 nM (active)
CC[C@H](C)[C@H](NC(=O)[C@H](CC(=O)O)NC(=O)[C@H](CS)NC(=O)[C@H](CCC(N)=O)NC(=O)[C@@H](NC(=O)CNC(=O)[C@@H](NC(=O)[C@@H](NC(=O)[C@H](CO)NC(=O)[C@H](CO)NC(=O)[C@H](C)N)[C@@H](C)O)[C@@H](C)O)[C@@H](C)O)C(N)=O (H-ASSTTGTQCDI-NH2),Kd,"protein: Dynein light chain 1, cytoplasmic LC8, PDB entry 4qh8",12800 nM (active)
Ac-SISYTDEIEEEDYD-OH,Kd,"protein: Fibronectin, PDB entry 4pz5",121 nM (active)
H-YAESGIQTDL-OH,Kd,"protein: Dynein light chain 1, cytoplasmic, PDB entry 4ds1",17900 nM (active)
CC[C@H](C)[C@H](NC(=O)[C@H](Cc1ccccc1)NC(=O)[C@@H](NC(=O)[C@H](CO)NC(=O)[C@H](CO)NC(=O)[C@H](C)NC(=O)[C@@H](NC(=O)[C@@H](N)CCCNC(N)N)C(C)C)C(C)C)C(=O)N[C@H](C(=O)O)[C@@H](C)O (H-[Orn(CH(NH2)2)]VASSVFIT-OH),Kd,"protein: Filamin-A, PDB entry 2w0p",300 nM (active)
CC(C)C[C@H](NC(=O)[C@H](CC(C)C)NC(=O)[C@H](CC(N)=O)NC(=O)[C@@H](NC(=O)[C@H](C)NC(=O)[C@H](CCCCN)NC(=O)[C@H](CO)NC(=O)[C@H](CCCCN)NC(=O)[C@@H](NC(=O)[C@@H](N)CC(C)C)C(C)C)[C@@H](C)O)C(=O)N[C@H](C=O)Cc1ccc(O)cc1 (H-LVKSKATNLLY-aldehyde),Kd,"protein: ATP-Dependent Clp Protease Adapter Protein ClpS, PDB entry 2w9r",4800 nM (active)
CC[C@H](C)[C@H](NC(=O)[C@@H](NC(=O)[C@H](CC(C)C)NC(=O)[C@H](CO)NC(=O)[C@@H](N)CCCCN)[C@@H](C)O)C(=O)N[C@@H](Cc1ccc(O)cc1)C(=O)N[C@@H](C)C(=O)N[C@@H](CCC(N)=O)C(=O)N[C@H](C(=O)N[C@@H](CCC(N)=O)C(=O)N[C@@H](CCCCN)C(=O)O)C(C)C (H-KSLTIYAQVQK-OH),Kd,"protein: SAP, PDB entry 1d4t",650 nM (active)
C[C@H](N)C(=O)N[C@@H](Cc1c[nH]c2ccccc12)C(=O)N[C@@H](CC(N)=O)C(=O)N[C@@H](CO)C(=O)O (H-AWNS-OH),Kd,"protein: mRNA-capping enzyme subunit alpha Pce1, PDB entry 4pz8",1190 nM (active)
H-GWNSFQSS-OH,Kd,"protein: GAE domain of ADP-ribosylation factor-binding protein GGA1(GGA1-GAE), PDB entry 2dwx",180000 nM (active)
N[C@@H](CC(=O)O)C(=O)N[C@@H](Cc1c[nH]c2ccccc12)C(=O)N[C@@H](CCC(=O)O)C(=O)N[C@@H](Cc1ccccc1)C(=O)O (H-DWEF-OH),Kd,"protein: human protein 25? (MO25?), PDB entry 1upk",400 nM (active)
CC(C)C[C@H](NC(=O)[C@H](CO)NC(=O)[C@H](CCCCN)NC(=O)[C@H](CCCCN)NC(=O)[C@H](CC(C)C)NC(=O)[C@H](CO[P+](O)(O)O)NC(=O)[C@H](CCCCN)NC(=O)[C@@H](NC(=O)[C@H](CCCN=C(N)N)NC(=O)[C@H](CO)NC(=O)[C@H](C)N)C(C)C)C(=O)N[C@@H](CCCN=C(N)N)C(=O)N[C@@H](CCC(N)=O)C(=O)N[C@@H](CO)C(=O)N[C@@H](Cc1ccccc1)C(=O)O,Kd,"protein: Disks large homolog 4, Dlg GK, PDB entry 3wp0",10200 nM (active)
CSCC[C@H](NC(=O)[C@H](CCCN=C(N)N)NC(=O)[C@H](CCCN=C(N)N)NC(=O)[C@H](Cc1ccccc1)NC(=O)[C@H](CO[P+](O)(O)O)NC(=O)[C@H](CCC(N)=O)NC(=O)[C@H](CCCN=C(N)N)NC(=O)[C@H](CC(C)C)NC(=O)[C@H](CO)NC(=O)[C@H](CCCCN)NC(=O)[C@@H](N)CCCCN)C(=O)N[C@@H](C)C(=O)O,Kd,"protein: Disks large homolog 4, Dlg GK, PDB entry 3wp1",14100 nM (active)
